PNC inhibitor: blocks assembly of the perinucleolar compartment. PC3M PTB-GFP, PNC prevalence imaging, 16 h; hits give low values. activity change (PNC), negative = inhibition, % at 10 µM. actives 3.1% (n = 140,000);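 active means readout at or below -70, meaning at least 70% loss of cells showing the perinucleolar compartment, a nuclear body marking cancer cells; inconclusive means readout between -30 and a set limit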;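 further: plate controls were DMSO wells for no effect and camptothecin positive control wells for full effect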
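Read-out is percentage of cells bearing a perinucleolar compartment, from automated 20x imaging of fixed, Hoechst-stained PC3M PTB-GFP cells. Cells were seeded 4 h, then exposed 16 h to compound (23 nl of library stock) in duplicate plates.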
ALDH1A1 inh: blocks purified human ALDH1A1 activity; Purified ALDH1A1, NADH fluorescence, propionaldehyde substrate; AID 1030; Potency, µM (titrated, usually from 75.3 µM), for the others: at the highest dose activity, negative = inhibition, hits mostly inhibitors; P00352; actives 7.3% (n = 220,000);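 further: potency means the concentration at half of the fitted maximal effect; plate controls were no enzyme wells and a reference inhibitor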
Target sequence (P00352 whole entry, looked up): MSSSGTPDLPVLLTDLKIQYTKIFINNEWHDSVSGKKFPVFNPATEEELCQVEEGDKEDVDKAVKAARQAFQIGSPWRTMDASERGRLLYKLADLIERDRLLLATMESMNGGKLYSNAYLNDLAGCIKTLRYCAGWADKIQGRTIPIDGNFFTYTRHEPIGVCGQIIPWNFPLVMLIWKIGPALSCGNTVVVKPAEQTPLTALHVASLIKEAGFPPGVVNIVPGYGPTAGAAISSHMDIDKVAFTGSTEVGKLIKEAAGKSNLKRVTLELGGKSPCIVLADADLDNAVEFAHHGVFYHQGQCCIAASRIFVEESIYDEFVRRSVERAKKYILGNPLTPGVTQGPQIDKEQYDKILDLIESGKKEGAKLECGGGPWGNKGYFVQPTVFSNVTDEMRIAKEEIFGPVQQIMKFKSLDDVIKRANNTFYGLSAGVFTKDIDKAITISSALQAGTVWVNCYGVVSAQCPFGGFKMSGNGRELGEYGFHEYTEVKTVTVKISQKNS
IMPase cell inh: IMPase inhibition in cells; CHO-M1 cells, IP1 accumulation, HTRF TR-FRET ratio; inhibition (IP1 accumulation), % at 46.1 µM; 120,000 tested, under 10 active; active means well fitted curve in the direction sought with a large enough effect in the signal ratio, not every such curve was filed as active; inconclusive means small, poorly fitted or top-dose-only effect, or a change in a side signal; inactive means no such curve, though single readings can be large or run the other way; the % refers to the signal ratio;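 further: cells stimulated with carbachol in lithium chloride buffer; plate controls were DMSO basal wells for no effect and reference inhibitor wells for full effect; higher means more IMPase inhibition seen as more IP1 and lower FRET ratio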
Target sequence (P97697 whole entry, looked up): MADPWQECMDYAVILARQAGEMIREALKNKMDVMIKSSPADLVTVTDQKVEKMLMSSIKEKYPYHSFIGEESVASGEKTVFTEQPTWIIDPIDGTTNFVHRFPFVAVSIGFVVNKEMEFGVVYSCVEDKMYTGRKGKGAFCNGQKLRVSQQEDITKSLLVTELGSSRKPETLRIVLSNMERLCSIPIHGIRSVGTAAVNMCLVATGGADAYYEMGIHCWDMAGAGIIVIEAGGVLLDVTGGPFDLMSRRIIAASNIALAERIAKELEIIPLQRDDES
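Seeded CHO-M1 cells were dosed with compound at up to 46 uM, stimulated with carbachol for 30 min, then lysed in IP-One detection reagents. Higher IP1 lowers the TR-FRET signal.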
12-hLO inh: inhibitors of human 12-lipoxygenase (ALOX12) | purified 12-hLO, xylenol orange hydroperoxide absorbance | P18054 | actives 0.12% (n = 150,000) | AID 1452 | Potency, µM (doses to about 57.1 µM), without a hit: top-dose activity change, negative = inhibition, actives largely listed as inhibitors; active means well fitted curve in the direction sought with a large enough effect; inconclusive means small, poorly fitted or top-dose-only effect, or another doubt; inactive means no such curve, though single readings can be large; an effect the other way counts as inactive or inconclusive; further: potency means the concentration at half of the fitted maximal effect; nearly all actives have a fitted effect of over 55% in size
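Purified human 12hLO (150 nM final) was preincubated with compounds for 15 min at room temperature in 25 mM Hepes pH 7.0, 0.01% Triton X-100, then reacted with 40 uM arachidonic acid for 30 min. Hydroperoxide was detected with ferrous iron/xylenol orange.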
HPGD inh: inhibitors of human 15-hydroxyprostaglandin dehydrogenase (HPGD) | P15428 | actives 4.3% (n = 150,000) | Potency, µM, without a hit: at the highest dose activity change, negative = inhibition, most hits filed as inhibitors | purified HPGD, NADH fluorescence kinetic, PGE2 substrate; further: potency means the concentration at half of the fitted maximal effect
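NADH formation kinetics: reaction with 30 uM PGE2 and 1 mM NAD+ (final), 20 nM enzyme, Tris-HCl pH 8 with Tween 20, after 15 min compound preincubation at room temperature. Fluorescence change, last versus first of five reads.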
IMPase Li inh: IMPase inhibition in cells with lithium potentiation; actives 0.35% (n = 210,000); CHO-M1 cells, IP1 TR-FRET (IP-One), carbachol + lithium; AID 1457; Potency, µM (top dose mostly 59.4 µM), without a hit: at the top dose activity, negative = IMPase inhibition, usual class: inhibitors; active means well fitted curve in the direction sought with a large enough effect; inconclusive means small, poorly fitted or top-dose-only effect, or another doubt; inactive means no such curve, though single readings can be large; an effect the other way counts as inactive or inconclusive;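 further: IP1 builds up when IMPase is blocked and the TR-FRET signal falls; potency means the concentration at half of the fitted maximal effect; plate controls were basal vehicle for no effect and high inhibitor control for full effect; nearly all actives have a fitted effect of over 50% in size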
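Steps: plate 2000 CHO-M1 cells per well and culture 16–30 h; add compound and lithium; incubate 30 min, 37C; add d2-IP1 tracer and Eu cryptate anti-IP1 antibody in lysis buffer; read after 10 min at room temperature.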
Starred values were filed as active, the others as inactive; ? = inconclusive; nt = not tested or not shown; [ ] = remark or other dose. Shown are actives, neighbours in structure and some others; about 11% of the full set was active somewhere. Unless noted, the call rests on the fitted dose curve; in most records, active means well fitted inhibition curve with a large enough effect (not every such curve was filed as active); inconclusive means small, poorly fitted or top-dose-only effect, or another doubt; inactive means no such curve, though single readings can be large or run the other way. Unless noted, on the % scale 0 is the no-effect control and ±100 the full control effect.

SMILES | PNC inhibitor | ALDH1A1 inh | IMPase cell inh | 12-hLO inh | HPGD inh | IMPase Li inh
Cc1cccc(CNc2ncncc2-c2ccc3c(c2)OCO3)c1 | nt | -15% | nt | 2% | ? | 2%
COc1cc(C(=O)NC(=S)Nc2ccccc2[N+](=O)[O-])cc(OC)c1OC | nt | 18µM* | nt | nt | nt | 1%
COc1ccc(OC)c(NC(=O)c2cc(S(=O)(=O)NCc3ccco3)ccc2F)c1 | -26 | 22µM* | 8 | -3% | ? | 0%[38.3 µM]
C#CCNC(=O)C1=C[C@H](c2ccc(C(F)(F)F)cc2)C[C@H](OCc2ccc(CO)cc2)O1 | nt | 28µM* | nt | nt | nt | 8%
CN(Cc1ccco1)c1ncncc1-c1ccccc1Cl | nt | ? | nt | nt | nt | 32%
Cc1ccc(C(=O)NNC(=O)c2ccc(C)cc2)cc1 | nt | 18% | nt | nt | nt | 3%
CCNc1ncc2ncc(=O)n(Cc3cccs3)c2n1 | nt | ? | nt | nt | nt | 2%
CC(=O)C1=C(C)NC(SCC(=O)c2cc(Cl)ccc2Cl)=C(C#N)C1c1ccco1 (stereo not given) | -20 | 25µM* | 7 | -29% | 28µM* | -1%[38.3 µM]
O=C(O)C1C2C=CC(O2)C1C(=O)Nc1ccccc1C(F)(F)F (stereo not given) | 22 | 14µM* | 2 | -12% | -1% | 11%[38.3 µM]
O=C1OCCC1Sc1nnc(-c2cccs2)n1Cc1ccccc1 (stereo not given) | 55 | 20µM* | 3 | -6% | -10% | 17%[38.3 µM]
CCOC(=O)c1c(NC(=S)Nc2ccc(Cl)cc2)sc2c1CCN(C)C2 | 38 | 25µM* | nt | -4% | -27% | 6%
CCc1nc(SCc2cc(Cl)ccc2OC)n[nH]1 | 17 | -3% | 9 | -2% | 13µM* | 17%[38.3 µM]
O=C(Nc1cccc(-c2nc3ncccc3o2)c1)c1ccc(-c2cccc(Cl)c2Cl)o1 | nt | nt | -9 | nt | nt | nt
Cc1cccc(C(CC(=O)N2CCCC2)c2ccccc2)c1O (stereo not given) | 37 | -1% | -3 | 0% | 11µM* | -15%[38.3 µM]
C=Cc1ccc([C@H]2N[C@@H](C(=O)O)CC[C@@H]2C)cc1 | nt | 13%[13.5 µM] | nt | nt | nt | nt
Cc1ccc(N2CC3=C(C2=O)C(c2ccccc2)NC(=O)N3C)cc1 (stereo not given) | -24 | 12% | -2 | -2% | -15% | 5%[38.3 µM]
COc1ccc(-n2cc(-c3ccc(Br)cc3)[nH]c2=S)cc1 | nt | ? | nt | nt | nt | 11µM*
CCc1ccccc1NC(=O)c1cc2nc(-c3ccc(OC)c(OC)c3)cc(C(F)(F)F)n2n1 | nt | nt | -2 | nt | nt | nt
COc1ccc(C(=O)N2c3ccccc3C(C)(c3ccc(Cl)cc3)CC2(C)C)cc1 (stereo not given) | nt | nt | 7 | nt | nt | nt
CCn1c(SCC(=O)Nc2ccc3c(c2)c2ccccc2n3CC)nnc1-c1cnccn1 | 4 | 12% | 0 | -6% | -1% | -1%[38.3 µM]
COc1ccc2[nH]c(=O)c(CN(C)C(=O)c3ccncc3)cc2c1 | ? | ? | 4 | 4% | ? | 20%[38.3 µM]
O=c1cc(O)nc(-c2ccc(Cl)cc2)s1 | nt | 16µM* | nt | nt | nt | -5%
COC(=O)[C@@H]1CC[C@H](C)[C@@H](c2ccc(C)cc2)N1C(=O)c1ccc(/C=N\OC[C@@H](C)[C@H](OCc2ccccc2)C(C)C)cc1 | nt | 6%[13.5 µM] | nt | nt | nt | nt
COc1ccc(NC(=O)c2ccco2)cc1NC(=O)c1cc(Cl)ccc1OC | nt | nt | -3 | nt | nt | nt
CCOc1ccc(NC(=O)c2cccnc2C(=O)O)cc1 | 17 | 22µM* | -8 | 0% | -6% | -8%[38.3 µM]
SMILES | PNC inhibitor | ALDH1A1 inh | IMPase cell inh | 12-hLO inh | HPGD inh | IMPase Li inh
CCc1ccccc1NC(=O)CCN1C(=O)C2C3CCC(C3)C2C1=O (stereo not given) | nt | ? | nt | nt | nt | 3%
CN1CCN(NC(=O)c2cn(-c3ccccc3)nc2-c2cccc(Br)c2)CC1 | nt | ? | nt | nt | nt | 11%
CCOc1ccc(NC2=NCC(=O)N2CCc2ccccc2)cc1 | ? | 25µM* | -4 | -6% | -12% | 13%[38.3 µM]
CN(C)S(=O)(=O)c1cccc(NC(=S)Nc2cccc3cnccc23)c1 | nt | 7.9µM* | nt | nt | nt | nt
Cc1cccc(Cn2c(SCC(=O)Nc3ccccc3)nc3c2c(=O)[nH]c(=O)n3C)c1 | -10 | ? | -8 | -4% | 22µM* | 28%[38.3 µM]
O=C(CSc1ccsc1[N+](=O)[O-])NCc1ccccc1 | nt | 3.2µM* | nt | nt | nt | 9%
CN(CCNC(=O)c1cn(C)c2ccc(S(=O)(=O)N(C)C)cc2c1=O)CCc1ccccc1 | -22 | 20% | 13 | 1% | -5% | -3%[38.3 µM]
O=C(O)c1ccc(OCc2ccccc2)c(Cl)c1 | nt | -3%[13.5 µM] | nt | -3%[11.4 µM] | -7% | -3%
O=C(c1cnccn1)N1CCC2(CCCN(c3ccccc3)C2)CC1 | nt | -3% | nt | -2% | -10% | 22%
C[C@H](C(=O)O)c1cccc(Oc2ccccc2)c1 | nt | 4%[20.9 µM] | -4[20.6 µM] | 0%[25.6 µM] | -9% | 3%
O=C(NC1CC1)c1cc(F)c(F)cc1Cl | -5 | 1% | 7 | -5% | 22µM* | 29%[38.3 µM]
CC(C)C1C(C#N)=C(N)SC(N)=C1C#N | ? | 8.9µM* | 4 | -3% | ? | -15%[38.3 µM]
COc1ccc(-n2c(SCC3CNC(=O)O3)nnc2-c2ccc(Cl)cc2)cc1 (stereo not given) | -20 | 8.9µM* | nt | -2% | -4% | 8%
COc1ccc(-c2nc(C(N)=O)c3[nH]c(=O)n(-c4cccc(Cl)c4)c3n2)cc1OC | -15 | 13% | 4 | -2% | -16% | 24%[38.3 µM]
CCN(c1nc(N)c(C(=O)N=C(N)N)nc1Cl)C(C)C | nt | -4% | 5 | -3% | -16% | 16%
N#Cc1ccc(/C=C/C(=O)c2ccccc2)cc1 | nt | 8.9µM* | nt | nt | nt | nt
CCOC(=O)c1c(NC(=O)C2CC2)sc(C)c1CC | -24 | 22µM* | nt | -1% | ? | 2%
Cc1c(-n2c(=S)[nH]c3ccccc3c2=O)c(=O)n(-c2ccccc2)n1C | -27 | 7% | -1 | 5% | 0% | 0%[38.3 µM]
O=C(OCC(=O)c1ccccc1Cl)c1cnccn1 | 0 | 12% | nt | 1% | -4% | -2%
N#CCCN(CCC#N)C(=O)c1ccc2c(c1)OCO2 | -19 | 13% | 0 | -1% | -3% | 20%[38.3 µM]
COc1ccc(C(=O)[C@H](Br)[C@H](Br)C(=O)O)cc1 | nt | 0.28µM* | nt | -3%[11.4 µM] | -13% | 9%
CCOCCCNC(C(=O)Nc1ccc(OC)c(Cl)c1)c1ccccc1 (stereo not given) | nt | 2.2µM* | nt | nt | nt | 9%
CO[C@H]1COC(=O)C/C=C\[C@H](C)[C@H](OC)COC(=O)[C@@H](C)NC(=O)C/C=C\[C@@H]1C | nt | -2%[13.5 µM] | nt | nt | nt | nt

Compound activity (PubChem BioAssay)
